Rows were chosen to be rich in hits. Some 8.3% of all compounds tested hit in one or more screens of this group.
VP16 counter: VP16 counterscreen qHTS for inhibitors of ROR gamma transcriptional activity | Drosophila S2 Gal4-VP16 UAS-luciferase, luminescence, 20 h | Potency, µM (highest dose often 53.6 µM), for inactives: at the top dose activity, negative = inhibition, usual class: inhibitors | hit rate 3.5% among 310,000 | AID 2546, 2010;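 also: Gal4-VP16 expression switched on by copper sulfate through the metallothionein promoter; potency is read from the fitted curve at half-maximal effect; % is scaled to controls: 0 for no effect and ±100 for the full control effect; nearly all actives have a fitted effect of over 50% in size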
MCF10A rerep: A quantitative high throughput screen for small molecules that induce DNA re-replication in MCF 10a normal breast cells; MCF 10A DNA re-replication, Hoechst nuclear intensity, 48 h; hit rate 2.9% among 350,000; Potency, µM (highest dose often 46.1 µM), for the others: top-dose activity, positive = re-replication, usual class: activators; AID 624296, 2012; also: potency is read from the fitted curve at half-maximal effect; % of control where 0% means no effect; nearly all actives have a fitted effect of over 50% in size
RORgamma inh: qHTS for inhibitors of ROR gamma transcriptional activity | Drosophila S2 Gal4-RORgamma UAS-luciferase reporter, 20 h | Potency, µM (highest dose often 53.6 µM), for the others: top-dose activity change, negative = inhibition, most hits filed as inhibitors | hit rate 5.4% among 310,000 | AID 2551, 2010; also: potency is read from the fitted curve at half-maximal effect; % is scaled to controls: 0 for no effect and ±100 for the full control effect; nearly all actives have a fitted effect of over 60% in size
Target sequence (P51450 whole entry, looked up, the tested form may be a part): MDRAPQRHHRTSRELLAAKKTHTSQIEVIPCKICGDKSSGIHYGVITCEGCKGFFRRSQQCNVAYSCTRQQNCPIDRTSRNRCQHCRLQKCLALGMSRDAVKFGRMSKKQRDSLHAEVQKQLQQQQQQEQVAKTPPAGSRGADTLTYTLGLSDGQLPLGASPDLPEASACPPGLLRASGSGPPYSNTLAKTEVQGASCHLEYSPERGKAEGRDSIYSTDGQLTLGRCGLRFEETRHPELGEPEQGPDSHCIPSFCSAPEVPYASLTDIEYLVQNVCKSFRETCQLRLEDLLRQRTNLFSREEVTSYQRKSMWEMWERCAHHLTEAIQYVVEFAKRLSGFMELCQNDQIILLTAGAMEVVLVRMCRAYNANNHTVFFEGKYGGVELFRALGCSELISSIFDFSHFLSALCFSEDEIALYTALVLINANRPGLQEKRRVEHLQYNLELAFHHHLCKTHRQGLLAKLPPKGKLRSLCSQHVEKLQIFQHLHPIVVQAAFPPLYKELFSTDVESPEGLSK
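A Gal4/UAS one-hybrid system in insect cells: metallothionein-promoter Gal4–ROR gamma fusion plus Photinus luciferase reporter. Copper sulfate 700 uM final, 20 hr ambient incubation, luminescent detection after 10 min with reagent.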
SW480 rerep: A quantitative high throughput screen for small molecules that induce DNA re-replication in SW480 colon adenocarcinoma cells. SW480 DNA re-replication, Hoechst DNA content imaging, 48 h. Potency, µM (titrated, usually from 46.1 µM), for the others: at the highest dose re-replication activation, usual class: activators. hit rate 1.8% among 340,000; also: potency is read from the fitted curve at half-maximal effect; % of control where 0% means no effect; nearly all actives have a fitted effect of over 55% in size
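Readout is total intensity of Hoechst-stained nuclei, excited at 405 nm and collected at 500-530 nm. Compound treatment lasted 48 hr at 37 C in 5% CO2 before staining.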
Giardia killer: Small Molecules that selectively kill Giardia lamblia: qHTS; AID 540267, 2011; activity change, % at 7.66 µM, hits read low; Giardia lamblia trophozoite viability; hit rate 0.15% among 340,000; in the data active = activity change below about -80%; inconclusive = between about -30% and that limit;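 also: parasites exposed to compound for two days anaerobically before the ATP read; % is scaled to controls: 0 for no effect and ±100 for the full control effect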
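Trophozoite viability was measured as ATP-dependent luminescence, read 15-30 min after reagent addition. Before that, parasites at 100 cells/well were exposed to compounds for 48 h, anaerobically, at 37 deg C.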
BCR signal inh: qHTS Assay to Find Inhibitors of Chronic Active B-Cell Receptor Signaling | ABC-DLBCL IkBa-CBG/CBR reporter, luminescence ratio, 4 h | Potency, µM (doses to about 46.1 µM), for inactives: at the top dose activity change, negative = inhibition, actives largely listed as inhibitors | hit rate 0.05% among 340,000; active = well fitted inhibition curve with a large enough effect in the signal ratio, with a control signal flat, not every such curve was filed as active; inconclusive = small, poorly fitted or top-dose-only effect, or effect the other way, or a change in a side signal; the % refers to the signal ratio;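 also: potency is read from the fitted curve at half-maximal effect; plate controls were basal doxycycline-induced cells for no effect and cells given 10 µM MG132 for full effect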
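TMD8 human ABC-DLBCL cells with doxycycline-inducible IκBα–green luciferase fusion and unfused red luciferase, in 0.5% FBS medium; compounds up to 46 uM, 4 h at 37C. Green/red luminescence ratio, filter-overlap corrected, fitted to concentration-response curves.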
* = called active by the depositor; ? = inconclusive; / = no result given; [ ] = another dose, or the depositor's remark. Unless noted, calls follow the shape of the dose curve; as a rule, active = well fitted curve in the direction sought with a large enough effect; inconclusive = small, poorly fitted or top-dose-only effect, or another doubt; inactive = no such curve, though single readings can be large; an effect the other way counts as inactive or inconclusive.

SMILES	VP16 counter	MCF10A rerep	RORgamma inh	SW480 rerep	Giardia killer	BCR signal inh
Cc1cc(Cl)n2c(nc3ccccc32)c1C#N	?	?	3.2µM*	21µM*	0	?
Cc1ccccc1NC(=O)Cn1c(NCC(C)O)nc2ccccc21 (stereo not drawn)	3%	3%	4%	-9%	?	-5%
CCOC(=O)c1ccc(C(=O)OCC)c(NC(=S)Nc2ccc([N+](=O)[O-])cc2OC)c1	2.8µM*	8%	2.2µM*	2%	25	-1%
COc1ccc(Nc2oc(-c3ccco3)nc2S(=O)(=O)c2ccc(F)cc2)cc1	-5%	15µM*	?	?	29	?
COc1ccccc1CN(C)C(=O)c1cc(-c2cccs2)nc2ccccc12	1%	18µM*	43%	10%	-8	?
COc1ccc(-c2cc3c(=O)n(CC(=O)NCCCN4CCC(Cc5ccccc5)CC4)ncn3n2)cc1	15%	-14%	8%	5.8µM*	-23	1%
CSCc1nnc(NC(=O)c2ccc(S(=O)(=O)N(CC(C)C)CC(C)C)cc2)o1	0.63µM*	/	0.28µM*	/	/	?
Cc1occc1C(=O)N1N=C(C2CC2)CC1(O)C(F)(F)F (stereo not drawn)	?	3%	7.9µM*	-3%	27	-12%
NC1=NC(=O)/C(=C\c2ccc(-c3ccc(Cl)cc3)o2)S1	-11%	7.3µM*	-29%	?	?	7%
Cc1c[nH]c2cccc(OCC(O)CNC(C)(C)C)c12 (stereo not drawn)	-11%	-6%	1.4µM*	4%	1	?
O=C(NNc1ccccc1)C(CCO)C(=O)NNc1ccccc1	-3%	12µM*	-2%	?	-3	1%
Cc1ccc(S(=O)(=O)N2CCOCC2)cc1NC(=O)COC(=O)c1ccc(Cl)s1	/	1%	/	-3%	-6	1%
S=c1[nH]cc(-c2ccccc2)n1-c1cccc(Cl)c1	4.5µM*	21%	2.5µM*	-4%	-4	1%
CC(=O)c1ccc(S(=O)(=O)N2CCN(C(=O)CN3C(=O)NC4(CCCC4)C3=O)CC2)cc1	/	-14%	/	-64%	-13	-16%
NC(=O)COc1c(-c2ccc(Br)o2)oc2ccccc2c1=O	7%	2%	18%	-1%	7	15%
COc1cc(OC)c2c(-c3cccc(-c4ccc(O)cc4)c3)cc(=O)oc2c1	?	?	-1%	?	14	?
COCCn1cc(C(=S)N2CCCCC2)c2ccccc21	?	-44%	16µM*	10%	-12	1%
Cc1cc(C)cc(OCCNC(=O)C2CCN(S(=O)(=O)c3ccccc3)CC2)c1	-5%	-4%	5%	-2%	-11	1%
CCCCn1c(=NC(=O)c2ccco2)c(C(=O)OCC)cc2c(=O)n3ccccc3nc21	-9%	?	-24%	-1%	11	9%
COc1cc2c(cc1OC)-c1cc(NC3CCCC3)nc(=O)n1CC2	2%	2%	?	-5%	0	16µM*
O=C(/C=C/c1ccc2c(c1)OCO2)NCCSCc1c(Cl)cccc1Cl	1%	9.2µM*	?	-7%	10	?
O=C(Nc1ccc(Cl)c(Cl)c1)c1ccc(Cn2cc(Cl)cn2)cc1	?	?	?	5%	-11	?
CC(C)(C)NC(=O)CSc1ncnc2c1nnn2Cc1ccccc1Cl	-14%	15µM*	?	?	-3	?
CC(C)N(Cc1ccccc1)C(C)C (tested in a mixture with another compound)	5%	/	13%	/	/	/
